# Compound activity (PubChem BioAssay)
# Compounds with a hit are over-represented: about 2.5% of the library has one in this group of screens.
# ANO1 activ: activators or potentiators of mouse TMEM16A chloride channel; Q8BHY3; HEK293 TMEM16A/YFP-H148Q/I152L, iodide quench fluorescence; hits give low values; B-score at 10 µM; 0.3% of 340,000 active; AID 623877;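 active = fluorescence-ratio B-score plate-corrected deviation score at least 3 library SD below zero, with starting fluorescence score within 5 deviations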;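 also: channel opened by trigger with iodide after compound preincubation; score built on the fluorescence ratio of max minus min over baseline; more negative score means more quench and so TMEM16A activation or potentiation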
# Jurkat NFkB inh: inhibitors of the PMA/ionomycin-induced NF-kB reporter in Jurkat cells | PMA/ionomycin-induced NF-kB luciferase reporter, luminescence | inhibition, % at 4 µM | 0.53% of 330,000 active; in the data active = inhibition above about 50%
# ANO1 block: inhibitors of mouse TMEM16A calcium-activated chloride channel. AID 588511. normalized B-score (activity score, 25-100; higher = stronger inhibition) at 10 µM. 1.2% of 310,000 active. HEK293 TMEM16A/YFP iodide influx fluorescence, ionomycin;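 active = ratio plate-corrected score three or more library SD toward inhibition, starting fluorescence score within five deviations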;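 also: score derived from kinetic fluorescence span divided by baseline fluorescence per well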
# KLF5 inh: kruppel-like factor 5 inhibition; inhibition, % at 5 µM; DLD-1 KLF5 promoter-luciferase reporter, luminescence; AID 1700; 0.23% of 290,000 active;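 active = inhibition above a per-plate limit of that plate's mean compound inhibition plus 3 SD, cut at about 60% in these data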;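 also: 0% = DMSO wells and 100% = LY294002 at 200 µM; higher means less KLF5 promoter-driven luciferase light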
# aSyn UTR inh: 5' untranslated region of α-synuclein, MLPCN primary screen; alpha-synuclein 5'UTR reporter, inhibitor activity; inhibition, % (tested at 7.5 µM); 0.82% of 300,000 active; in the data active = inhibition above about 60%;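 also: H4 neuroglioblastoma cells stably carrying SNCA 5'UTR luciferase fusion; 0% = DMSO wells and 100% = positive control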
# 697 NFkB inh: inhibitors of the PMA/ionomycin-induced NF-kB reporter in 697 B cells; 697 B-cell NF-kB luciferase reporter, 16 h; inhibition, % at 4 µM; 0.33% of 330,000 active; in the data active = inhibition above about 35%
# Starred values were filed as active, the others as inactive; i = inactive; u = inconclusive; x = no result shown.
SMILES,ANO1 activ,Jurkat NFkB inh,ANO1 block,KLF5 inh,aSyn UTR inh,697 NFkB inh
Cc1cc(Cl)ccc1OCC(=O)NCc1ccncc1,i,-6.6,i,-0.9,-27.5,-25.3
Cc1ccc(NC(=O)c2cc3ccccc3oc2=N)cc1,i,-103.4,i,58.1,81.7*,-197.6
CCCc1cc(C(=O)Cc2ccc(F)cc2)c(O)cc1O,i,-2.2,100*,14.7,-0.4,11.1
CCCCCCCNC(=O)c1ccc(N2CCC3(CC2)OCCO3)c([N+](=O)[O-])c1,i,11.0,100*,-27.9,33.4,-4.7
COC(=O)c1[nH]c2c(c1C)C(=O)CC(c1ccc(OC)c(OC)c1)C2 (stereo unspecified),i,-13.9,i,-12.3,0.7,-34.2
CCCOc1ccc2nc(NC(=O)OC)[nH]c2c1,x,x,x,59.8,83.9*,x
CCCc1cc(=O)[nH]c(SCC(=O)Nc2ccc(Cl)c(S(=O)(=O)N3CCOCC3)c2)n1,i,-7.8,x,x,x,1.0
CCCOc1ccc(C(=O)NC(=S)NNC(=O)c2c(-c3ccccc3)noc2C)cc1,i,-6.2,100*,-37.7,28.8,-8.8
CCOc1cc(/C=C2\CN(C)C/C(=C\c3ccc(O)c(OCC)c3)C2=O)ccc1O,i,33.3,i,33.0,96.5*,-57.0
O=C1Nc2ccccc2C(=O)N2[C@H](c3cccc(Br)c3)[C@@H]3C(=O)N(Cc4ccccc4)C(=O)[C@@H]3[C@H]12,-7.1*,-3.7,i,-9.7,-0.3,-18.6
C[C@@H]1CN([C@@H](C)CO)C(=O)Cc2cc(NS(=O)(=O)c3cn(C)cn3)ccc2O[C@@H]1CN(C)C(=O)Nc1ccccc1,i,4.1,x,x,x,6.4
O=S(=O)(NC1C2CC3CC(C2)CC1C3)c1ccccc1 (stereo unspecified),i,17.2,x,x,x,6.2
COc1ccc(/C=C/c2cc(C(=O)O)c3ccccc3n2)cc1,i,18.5,i,3.3,80.6*,-90.4
Cc1ccc(S(=O)(=O)Oc2ccccc2-c2ccccc2)cc1,-5.36*,x,x,x,x,x
CCOc1cccc(/C=N/NC(=O)c2cccnc2)c1O,i,5.8,i,94.3*,17.8,-31.8
N#CC1=C(SCC(=O)NC2CC2)NC(=O)C(C#N)C12CCCCC2 (stereo unspecified),i,-9.7,i,-38.1,21.4,7.5
Cc1cc(C)c(NS(=O)(=O)c2ccccc2)c(C)c1NS(=O)(=O)c1ccccc1,i,x,x,x,x,x
Cc1ccc(C(=O)NCCSc2ccc(Cl)cc2)cc1S(=O)(=O)Nc1ccccc1,i,12.4,100*,3.2,24.8,-0.9
CCOC(=O)[C@H]1[C@H]2COc3ccc(Br)cc3[C@@H]2N2C(=O)CN(CC3CCCO3)C(=O)[C@@]12C (stereo partly specified),i,3.6,x,x,x,-3.0
CC(Sc1ccccc1)C(=O)NCC1COc2ccccc2O1 (stereo unspecified),i,-5.1,i,x,-1.5,13.7
c1ccc(-c2nc(SCc3nc4ccccc4[nH]3)c3oc4ccccc4c3n2)cc1,i,3.2,x,x,x,-13.1
COc1ccc(Nc2nc(N)c(C(=O)c3ccc(F)cc3)s2)cc1,i,23.0,i,48.4,70.0*,-21.0
COc1ccc(CCNC(=S)NCCc2ccc(OC)c(OC)c2)cc1OC,i,-1.8,25*,-28.8,16.4,1.9
COC(=O)c1c(NC(=O)Cc2ccccc2)sc2c1CCN(C(C)C)C2,i,-25.7,i,-12.6,4.0,-18.7
Cc1cc(C)c2nc3sc(C(=O)N4CCOCC4)c(N)c3cc2c1,i,-2.7,i,-14.8,87.8*,-9.1
SMILES,ANO1 activ,Jurkat NFkB inh,ANO1 block,KLF5 inh,aSyn UTR inh,697 NFkB inh
CCOC(=O)C1=C(C)NC(C)=C(C(=O)OC)C1c1ccco1 (stereo unspecified),i,5.1,i,-27.3,3.4,19.4
Cc1ccc(NS(=O)(=O)c2cccc(C(=O)O)c2)cc1S(=O)(=O)N1CCOCC1,i,0.4,i,-12.5,-51.5,14.9
Cc1ccc(-n2c(N)c(C(=O)Nc3c(C)n(C)n(-c4ccccc4)c3=O)c3nc4ccccc4nc32)cc1C,x,16.0,i,-7.9,74.0*,2.7
CN(C)S(=O)(=O)N1CCCC(C(=O)c2ccc(-c3ccccc3)c(F)c2)C1 (stereo unspecified),i,13.9,100*,-0.8,-14.2,-0.9
Cc1ccc(C(=O)Nc2ccc3ncccc3c2)cc1,i,-24.5,i,45.4,84.1*,-181.3
CN(CC(=O)Nc1ccc(F)cc1)C(=O)CN1C(=O)c2cccc([N+](=O)[O-])c2C1=O,i,9.9,x,x,x,21.9
COc1ccc(CN(C)C(=O)CNC(=O)Cc2cccc3ccccc23)c(OC)c1OC,i,10.4,i,-6.2,18.5,-8.1
COc1cccc(CSc2nc3ccccc3cc2C=O)c1,i,49.1,i,30.6,71.0*,-7.5
COc1ccc2c(c1)[nH]c1c(=O)n(/N=C/C3C(C)C=C(C)CC3C)c(=O)[nH]c12 (stereo unspecified),i,15.7,i,0.6,u,14.3
CCOC(=O)N1CCN(C(=O)c2ccc3c(=O)n(Cc4ccc(Cl)cc4)c(=S)[nH]c3c2)CC1,i,-14.6,i,1.5,21.4,-7.4
CCc1ccccc1NC(=S)N=Nc1c(O)n(C)c2ccc(S(=O)(=O)N3CCOCC3)cc12,i,17.7,i,-2.6,80.5*,2.8
COc1ccc(S(=O)(=O)n2ccc(-c3cnc(-c4ccccc4)s3)n2)cc1,i,-55.8,i,-3.9,-139.9,-22.8
Cc1ccc(S(=O)(=O)/N=C2/NC(=O)/C(=C\c3ccccc3)S2)cc1,i,4.2,x,x,x,-4.8
O=C(O)c1ccccc1/C=N/NC(=S)NCc1ccccc1,-12.1*,2.8,i,-13.8,3.0,8.8
Cc1cc(C)cc(-n2cccc2/C=C2/C(=N)N3C(=NC2=O)SN=C3S(C)(=O)=O)c1,i,6.6,100*,7.9,-9.2,19.7
N#Cc1cc(C(=O)c2ccccc2O)cn(-c2ccc(Cl)cc2)c1=O,i,18.0,i,0.1,-2.1,21.1
O=C(Nc1ccc(Cl)cc1)Nc1ccccc1NS(=O)(=O)c1cccs1,i,-11.1,100*,-20.5,-4.5,6.8
CCOC(=O)c1cc(-c2ccccc2)sc1NC(=O)COC(=O)c1cccc(S(N)(=O)=O)c1,i,-7.8,i,14.7,71.6*,4.3
CCOc1ccc(C(C)=O)cc1CN1c2ccc(S(N)(=O)=O)cc2CC1C (stereo unspecified),i,11.2,i,0.2,38.2,21.6
COC(=O)Nc1nc2ccc(C(=O)c3ccc(F)cc3)cc2[nH]1,x,x,i,17.3,99.2*,x
Cc1ccc(C)c(/C=N/NC(=S)NCCc2ccccc2)c1,i,-3.8,100*,-12.0,3.4,-12.4
CCC(CC)c1nnc(NC(=O)c2cc([N+](=O)[O-])ccc2N2CCOCC2)s1,i,5.6,x,x,x,-10.2
Cc1ccc(NC2=C/C(=N/S(=O)(=O)c3cccs3)c3ccccc3C2=O)cc1,i,-24.5,i,-57.5,-51.9,-97.1
ClCCn1cnc2c(SCc3ccccc3)ncnc21,i,x,x,x,x,x
O=C(COc1ccccc1F)Nc1ccccc1C(=O)NC1CC1,i,-22.2,x,x,x,-9.9
